Screening data deposited in PubChem by several laboratories.
LMP1 NFkB inh: Epstein-Barr LMP1 NF-kappaB reporter inhibition. inhibition, % at 12.5 µM. hit rate 0.69% among 350,000. LMP1-induced NF-kappaB luciferase reporter cells, luminescence. AID 504558; in the data active = inhibition above about 41%;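 also: 0% = neutral control wells and 100% = reference inhibitor control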
TWEAK Fn14 block: blocks TWEAK-Fn14 interaction in a reporter cell assay | TWEAK-stimulated Fn14 reporter cells, luciferase luminescence, 8 h | inhibition, % at 10 µM | hit rate 2% among 360,000 | AID 1159606; in the data active = inhibition above about 50%
Shn3 3UTR inh: inhibitors of Schnurri-3 3'UTR reporter in osteoblasts; hit rate 0.52% among 360,000; inhibition, % at 12.5 µM; Clone20 osteoblast Shn3 3'UTR firefly luciferase, 24 h;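 active = mean inhibition of at least 75% with every replicate also reaching 75%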;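 also: 0% = median of neutral control wells and 100% = pilot-screen positive control compound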
HIF-2a inh: HIF-2a inhibition; 786-0 RCC cells HIF-2a reporter, luciferase luminescence, overnight; inhibition, % at 18.8 µM; hit rate 0.72% among 360,000; AID 624352;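 active = inhibition of the luminescence signal of 40% or more relative to plate controls, in a single-dose primary screen at 18.75 µM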
TROY NFkB inh: inhibitors of TROY-dependent NF-kB signaling | hit rate 0.98% among 360,000 | Q293 LMP1-TROYcd NF-kB luciferase reporter, 4 h | inhibition, % at 10 µM;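 active = compounds whose plate-normalised and pattern-corrected inhibition of the luciferase reporter signal at the single screening dose is 50% or more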
TRPM1 prom inh: MITF TRPM1 promoter inhibition in SK-MEL-5 cells | SK-MEL-5 TRPM1 promoter luciferase, 24 h | inhibition, % at 12.5 µM | hit rate 0.83% among 330,000 | AID 488899;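 active = mean inhibition across replicates of 60% or more, whatever share of single replicates reaches that level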
An asterisk follows results filed as active; ? = inconclusive; / = not tested or not shown. In the library only some 3.4% were active in any assay of this set; here they are far more common.

SMILES | LMP1 NFkB inh | TWEAK Fn14 block | Shn3 3UTR inh | HIF-2a inh | TROY NFkB inh | TRPM1 prom inh
O=C(Nc1nnc(-c2cccs2)o1)c1cccc(C(F)(F)F)c1 | ? | 101* | 12 | -3 | 9 | 19
Cc1ccc(S(=O)(=O)c2ncccc2N)cc1 | 12 | 6 | -14 | 21 | -14 | 1
O=C(CN1CCOCC1)N/N=C/c1c(O)ccc2ccccc12 | 13 | -6 | 85 | -11 | 10 | 1
O=C(c1noc2c1CCCC2)N1CCCCC1 | 68* | -15 | -15 | -38 | -3 | 2
CCn1nccc1C(=O)Nc1ccc(Cl)cc1Cl | -20 | 55* | 2 | -192 | 4 | -19
O=C(CCCN1C(=O)/C(=C/c2cccs2)SC1=S)NNC(=O)c1ccccc1O | 12 | -5 | 43 | 41* | 12 | 12
CCOC(=O)c1c(C)n(-c2ccc(C)cc2)c2c(C(C(C)=O)C(=O)O)c(Br)c(O)c(O)c12 (centres undefined) | -6 | 4 | -1 | 35 | 0 | 11
Cc1cc(C(=O)COc2ccc(C#N)cc2)c(C)n1-c1ccc2c(c1)OCO2 | 9 | 89* | 46 | -26 | 1 | 17
CC(C)c1ccc(CN2CCC(n3nccc3NC(=O)C3CCCC3)CC2)cc1 | 4 | 14 | 24 | 6 | 9 | /
COc1cccc(N(C(=O)c2ccco2)c2nc(-c3sc(NC(=O)c4ccco4)nc3C)cs2)c1 | -13 | 0 | -9 | 9 | 22 | 73*
CCCCCC(=O)NC(=S)Nc1ccc(Br)cc1C | 44* | 1 | -52 | -18 | -25 | -4
Cc1cccc(NC(=O)c2onc3c2CCCC3)n1 | 31 | 80* | 3 | 14 | 52* | 32
CC(=O)[C@@]1(O)CC[C@H]2[C@@H]3CCC4=CC(=O)CC[C@]4(C)[C@H]3[C@@H](O)C[C@@]21C | 56* | -13 | 9 | 20 | 2 | -10
CCn1c(SCC(=O)N2CCCCCC2)nc2ccccc2c1=O | 2 | -7 | 3 | 12 | -17 | -3
CC(C)(C)NC(=O)CSc1nc2ccc(NC(=O)CSc3nnnn3Cc3ccccc3)cc2s1 | 3 | 73* | 84 | -9 | 50* | 46
CC(=O)Nc1sc(N/N=C\c2ccccc2Cl)nc1-c1cccs1 | -4 | 67* | 5 | 0 | 16 | 14
Cc1occc1C(=O)N/N=C/c1ccc(N(C)C)cc1 | 16 | 72* | -52 | -95 | 39 | -18
COc1ccc(-n2cccc2/C=C/[N+](=O)[O-])cc1 | -4 | 25 | 32 | 35 | -43 | 43
CN(Cc1ccc(OC(F)F)cc1)C(=O)c1cccc(S(=O)(=O)N2CCN(c3ccccc3)CC2)c1 | 23 | 73* | ? | 14 | 37 | 43
COc1ccc(COc2ccccc2C(=O)NCc2ccccc2)cc1F | 22 | 69* | 84 | 6 | 47 | 33
O=C(Nc1cccc(-c2ccc(N3CCCCC3)nn2)c1)c1ccc(Br)o1 | -5 | 41 | -35 | -168 | 34 | -43
Cc1ccc(-c2nc3c(Cl)cc(Cl)cc3c(=O)n2O)cc1 | 21 | -23 | 4 | 15 | 6 | -4
CC1CCN(C2=NC(=O)/C(=C/c3cn(-c4ccccc4)nc3-c3cccc(S(=O)(=O)N(C)C)c3)S2)CC1 | -2 | 76* | 8 | -18 | / | -4
Cc1cc(C)cc(NS(=O)(=O)c2cnc(Cl)c(Cl)c2)c1 | -4 | 25 | 2 | -9 | -14 | 3
O=C(Cc1ccc(S(=O)(=O)N2CCOCC2)s1)Oc1ccc(F)cc1 | -4 | 3 | 1 | 4 | 5 | 3
SMILES | LMP1 NFkB inh | TWEAK Fn14 block | Shn3 3UTR inh | HIF-2a inh | TROY NFkB inh | TRPM1 prom inh
COc1cc(/C=C(\C#N)c2nc3ccccc3[nH]2)ccc1Oc1ccc([N+](=O)[O-])cn1 | 2 | 0 | 3 | -75 | 52* | -10
CCC(=O)NC(=S)Nc1ccccc1C(F)(F)F | 73* | -2 | -14 | -3 | 5 | -4
O=C(Nc1cccc(O)c1)C(=O)Nc1ccccn1 | 1 | 76* | 12 | -53 | 39 | 1
CC(C)Cn1cnc2c(SCCc3ccccc3)nc(N)nc21 | -6 | -23 | -16 | -179 | -62 | -40
COc1ccc(CNCCc2ccc(Cl)cc2)cc1OCc1ccccc1 | -2 | 15 | 84 | 12 | 4 | 5
Cc1ccc(N(C)S(=O)(=O)c2cccc(C(=O)Nc3nc4ccccc4[nH]3)c2)cc1 | 4 | 54* | 2 | -58 | 32 | -2
Cc1sc2nc(C(C)C)nc(SCC(=O)N3c4ccccc4CC3C)c2c1C (centres undefined) | 14 | -18 | 5 | 20 | -8 | -2
O=C1/C(=C/c2ccncc2)CCC/C1=C\c1ccncc1 | 85* | 103* | 72 | 93* | 82* | 96*
CCN(CC(=O)Nc1cc(S(=O)(=O)N2CCCCC2)ccc1C)Cc1ccccc1 | 12 | 10 | 22 | 16 | 20 | 18
CC1=Nc2ccccc2/C1=C\c1sc(Nc2ccc(C)cc2)nc1O | 9 | 55* | 9 | -108 | 26 | 18
CCN(CC(O)CON=C1c2ccccc2-c2ccccc21)S(=O)(=O)c1ccc(Cl)cc1 (centres undefined) | -5 | 63* | 0 | -16 | 13 | -8
CCOC(=O)c1c(C)[nH]c(C)c1C(=O)COC(=O)[C@@H](NC(=O)c1ccco1)C(C)C | 32 | -4 | -6 | 5 | 4 | 12
O=C(NCC1CCCCC1)c1cc(Br)ccc1Cl | 0 | 30 | -7 | -58 | -7 | -7
CCOC(=O)c1cn2nc(Oc3ccccc3)ccc2n1 | -14 | 0 | -23 | -222 | -37 | -70
CCOc1ccc2nc(NC(=O)CN3C(=O)NC4(CCCC4)C3=O)sc2c1 | -15 | -12 | -76 | -168 | -30 | -37
CC1CCN(c2ccc3c(c2)S(=O)(=O)c2cccc(C(=O)NC[C@@H]4CCCO4)c2C3=O)CC1 | 1 | 6 | 2 | -137 | -18 | -29
